Among all 5,500 compounds or so, about 2,000 (36%) were called active. About 18% were inconclusive and are not listed. Cut-off read from the data, not from the text of the source: active = normalized growth mostly below about 0.91 (no sharp cut-off); inconclusive = no clear call, values can overlap the other calls; inactive = mostly above about 0.92. Some of the results follow.
Experiment: chemical genetic growth profiling, strain panel (AID 1159580);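 note: tested at 20 µM; growth read once vehicle control cultures reached saturation at 30 °C; 1 = growth at the plate median or of vehicle wells; lower values mean less growth of the strain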
Details: S. cerevisiae deletion strains, growth OD
[1] = locus YAL013W, strain DEP1, hits give low values
[2] = locus YDR150W, strain NUM1, hits give low values
[3] = locus YGR078C, strain PAC10, hits give low values
[4] = locus YNL153C, strain GIM3, hits give low values
[5] = locus YPL241C, strain CIN2, hits give low values

Measured: normalized growth

Nc1ccc(C(=O)/C(=C\c2cccc([N+](=O)[O-])c2)C(=O)c2ccc(-c3ccccc3)cc2)cc1
inactive: [1] 0.99 | locus YBR229C, strain ROT2, hits give low values 0.984 | locus YDL101C, strain DUN1, hits give low values 0.997 | [2] 0.975 | locus YEL061C, strain CIN8, hits give low values 0.999 | [3] 0.997 | locus YHR030C, strain SLT2, hits give low values 0.869 | locus YHR087W, strain rtc3, hits give low values 0.993 | locus YJL187C, strain SWE1, hits give low values 1 | locus YJR043C, strain POL32, hits give low values 0.979 | locus YJR075W, strain HOC1, hits give low values 0.997 | locus YKL190W, strain CNB1, hits give low values 0.997 | locus YLR039C, strain RIC1, hits give low values 1 | locus YLR058C, strain SHM2 (second series), hits give low values 0.987 | locus YLR085C, strain ARP6, hits give low values 0.877 | locus YLR262C, strain YPT6, hits give low values 0.915 | locus YML094W, strain GIM5, hits give low values 0.993 | locus YMR219W, strain ESC1, hits give low values 0.988 | locus YMR263W, strain SAP30, hits give low values 1.01 | [4] 0.966 | locus YNL298W, strain CLA4 (second series), hits give low values 0.936 | locus YNL322C, strain KRE1, hits give low values 0.971 | locus YNR030W, strain Alg12, hits give low values 0.955 | locus YPL055C, strain LGE1, hits give low values 1 | [5] 0.949 | locus YPR135W, strain CTF4, hits give low values 0.945

CCN1C[C@]2(C)CC[C@H](O)[C@@]34C5C[C@@H]6[C@@H](OC)C[C@@](O)(C5[C@H]6O)[C@@H](CC23)C14 (some centres not stated)
inactive: [1] 1.01 | locus YAL040C, strain CLN3, hits give low values 1 | locus YCL061C, strain MRC1 (second series), hits give low values 1 | [2] 0.996 | locus YDR363W, strain ESC2, hits give low values 1.03 | locus YER002W, strain NOP16, hits give low values 1.01 | [3] 0.999 | locus YGR229C, strain SMI1, hits give low values 1.02 | locus YMR307W, strain GAS1, hits give low values 0.999 | locus YNL128W, strain TEP1, hits give low values 1 | [4] 1.01 | locus YNL175C, strain NOP13, hits give low values 1.01 | locus YNL197C, strain WHI3, hits give low values 1.01 | locus YNL224C, strain SQS1, hits give low values 0.997 | locus YOR083W, strain WHI5 (second series), hits give low values 1.01 | [5] 1
